Source: PubChem BioAssay
Rows were chosen to be rich in hits. Some 11% of all compounds tested hit in one or more screens of this group.
Pf growth 96h: Primary qHTS for delayed death inhibitors of the malarial parasite plastid, 96 hour incubation | P. falciparum luciferase reporter growth, 96 h | Potency, µM (top dose mostly 28.7 µM), inactives show top-dose activity change, negative = inhibition, actives largely listed as inhibitors | 320,000 tested, 6.9% active | AID 504834, 2011
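Plates of compound plus infected erythrocytes (2% hematocrit, 0.05% parasitemia final) incubate 96 hours, 37 C, 5% CO2. Detection reagent added; reduced luminescence from the parasites' luciferase reporter flags inhibition.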
HCV inhibitor: qHTS Assay for Inhibitors of Hepatitis C Virus (HCV); Potency, µM (series often up to 41.8 µM), inactives show at the highest dose activity change, negative = inhibition, actives largely listed as inhibitors; AID 651820, 2012; Huh7.5.1 HCVcc-Cre infection, luciferase reporter, 44 h; 340,000 tested, 3.4% active
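Cells seeded at 1,000/well and cultured 4 h, then compounds added followed by HCVcc-Cre virus (~0.5 moi). After 44 h further culture, luciferase substrate was added, plates held 15 min at room temperature, and luminescence read for 15 sec.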
AMA1 RON2 block: qHTS for Inhibitors of AMA1-RON; Towards Development of Antimalarial Drug Lead: Primary Screen; Plasmodium falciparum AMA1 (3D7) - RON2 peptide interaction; AlphaScreen AMA1-biotinylated RON2 peptide binding; Potency, µM (series often up to 58.2 µM), inactives show at the top dose activity change, negative = inhibition, actives largely listed as inhibitors; 360,000 tested, 0.2% active;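 also: 0% = vehicle wells and -100% = peptide control; nearly all actives have a fitted effect of over 45% in size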
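AMA1 (3D7) with his tag at 25 nM final met compounds first, then biotinylated RON2 peptide at 25 nM; detection used donor plus acceptor beads, 10 µg/mL apiece, read by AlphaScreen after 30 min at room temperature.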
Pf growth 48h: Primary qHTS for delayed death inhibitors of the malarial parasite plastid, 48 hour incubation. P. falciparum luciferase growth in erythrocytes, 48 h. Potency, µM (doses to about 28.7 µM), without a hit: at the top dose activity change, negative = inhibition, most hits filed as inhibitors. 310,000 tested, 5.9% active. AID 504832, 2011
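Cell-based growth assay: transgenic P. falciparum expressing firefly luciferase, cultured in red cells within RPMI 1640 containing 0.5% w/v Albumax, 24 mM bicarbonate and gentamycin. A drop in luciferase activity indicates inhibition.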
Starred values were filed as active, the others as inactive; i = inactive; ? = inconclusive; . = no result shown; [ ] = dose if it differs, or a comment. Calls follow the shape of the dose curve; as a rule, active = well fitted curve in the direction sought with a large enough effect; inconclusive = small, poorly fitted or top-dose-only effect, or another doubt; inactive = no such curve, though single readings can be large; an effect the other way counts as inactive or inconclusive. Unless noted, % is scaled to controls: 0 for no effect and ±100 for the full control effect; potency is read from the fitted curve at half-maximal effect.

SMILES	Pf growth 96h	HCV inhibitor	AMA1 RON2 block	Pf growth 48h
COc1ccc(-c2ccc(SCC(=O)Nc3cccc(C(C)=O)c3)nn2)cc1OC	?	8.9µM*	6%	?
CCC1=[N+](CC(=O)c2ccc(C)cc2)CCn2cccc21	-2%	9%	-17%	?
Cc1ccc(NS(=O)(=O)c2ccc3c(c2)NC(=O)CO3)cc1Cl	30%	8%	-5%	-14%
Cc1c(C(=O)N2CCOCC2)sc(NC(=O)c2ccc([N+](=O)[O-])cc2)c1C#N	29%	-16%	9%	-17%
CN(Cc1ccccc1)C(=O)c1csc([C@@H]2C[C@H](O)[C@@H](CO)O2)n1	.	.	15%	.
COCCNC(=O)C(=O)NCC1OCCCN1S(=O)(=O)c1cccs1 (centres undefined)	39%	13%	7%	14%
Cc1nc2cc(F)ccc2n1C1CCN(S(=O)(=O)c2ccccc2)CC1	i	-2%	-7%	?
COc1ccc(CCNC(=O)c2ccc(CS(=O)(=O)c3ccc(C)cc3)o2)cc1OC	?	14µM*	-16%	.
CCC1=[N+](CC(=O)c2ccc(Br)cc2)CCn2c(C)ccc21	?	-3%	-12%	5.9µM*
CN(C)CCNC(=O)C(=O)NCC1CCCN1S(=O)(=O)c1cccs1 (centres undefined)	29%	-1%	17%	13%
O=C(Nc1ccc(Cl)c(Cl)c1)Nc1ccc([N+](=O)[O-])cn1	?	-3%	-4%	9.3µM*
COc1cccc2[nH]c3c(N4CCC(C)CC4)ncnc3c12	?	?	-2%	9.3µM*
COc1ccc(C(CNc2ncnc3sccc23)N(C)C)cc1OC (centres undefined)	0%	-3%	8%	-19%
Cc1ccc(S(=O)(=O)Nc2ccc(-c3cn4ccc(C)cc4n3)cc2)cc1	-19%	?	5%	1.7µM*
O=C(OCCN1CCCCC1)c1ccc(Cl)cc1	3%	12%	0%	.
CCN(CC)S(=O)(=O)c1ccc(/C=C/C(=O)O)cc1	3%	29%	-2%	16%
Nn1cnc2scc(-c3ccc(Cl)cc3)c2c1=O	5.2µM*	4%	-8%	4%
Cc1nnc(C)n1/N=C/c1ccccc1	48%	-9%	-7%	39%
O=c1[nH][nH]c(C(F)(F)F)c1C=NCc1cccs1	?	-5%	6%	?
COc1ccc(OCC(=O)Nc2cccc3ncccc23)cc1	180%	20%	5%	-11%
Fc1ccc(N2N=C(c3cccs3)CC2c2ccccc2)cc1 (centres undefined)	12%	?	17%	13µM*
CC12CCC3c4ccc(O)cc4CCC3C1CCC2=O (centres undefined)	?	0%	5%	?
COc1ccc(NS(=O)(=O)c2cc(NC(=O)[C@@H](NC(=O)c3ccccc3)C(C)C)ccc2C)cc1	9.3µM*	?	-1%	9.3µM*
CCNc1nc(NC(C)C)nc(Oc2ccc(OCc3ccccc3)nn2)n1	-33%	14%	-11%	?
CN(N)c1nc(-c2ccccc2)cc(-c2ccccc2)n1	83%	?	2%	-10%
SMILES	Pf growth 96h	HCV inhibitor	AMA1 RON2 block	Pf growth 48h
CCCC(=O)C1=C(O)C(C(=O)OC)C(C)(C)CC1=Nc1cccc2ccccc12 (centres undefined)	-27%	?	-8%	5.2µM*
COc1ccc(N2CCN(C(CNC(=O)C3CCCCC3)c3ccco3)CC2)cc1 (centres undefined)	?	-2%	-13%	13µM*
COc1ccc(CCN(C)c2ncnc3sccc23)cc1OC	4%	10µM*	0%	-5%
Cc1ccc2cc3cc(C(=O)NCCN4CCOCC4)oc3nc2c1	?	-29%	6%	?
COc1ccc(NC(=O)CC2C(=O)N(c3cccc(OC)c3)C(=O)N2CCC(C)C)cc1 (centres undefined)	12µM*	-22%	1%	.
CCO[C@H]1OC(C(=O)N2CCOCC2)=C[C@@H](c2coc3ccccc3c2=O)[C@@H]1CCCO	1%	35µM*	4%	25%
COc1cc(NC(=O)c2cc(OC)c(OC)c(OC)c2)c2ncccc2c1	.	10µM*	9%	.
CC(=O)Oc1ccc2ccccc2c1C(NC(=O)Cc1ccccc1)c1ccccc1Cl (centres undefined)	27%	?	-5%	2.6µM*
COc1ccc(NC(=O)/C(=C\c2cccnc2)NC(=O)c2cccs2)cc1	25%	12%	-5%	-8%
